{"source": "PubChem BioAssay AID504832", "about": "(National Center for Advancing Translational Sciences (NCATS), 2011)", "note": "Hit rate of the full screen: of about 310,000 compounds, about 18,000 (5.8%) were called active. Another 22% or so got no clear call; they are omitted. The call rests on the fitted dose curve; in most records, active means well fitted inhibition curve with a large enough effect; inconclusive means small, poorly fitted or top-dose-only effect, or another doubt; inactive means no such curve, though single readings can be large or run the other way. The list comes from a sample in which actives are over-represented; it also holds similar structures and randomly drawn compounds. On the % scale 0 is the no-effect control and ±100 the full control effect; potency means the concentration at half of the fitted maximal effect."}
{"test": "Primary qHTS for delayed death inhibitors of the malarial parasite plastid, 48 hour incubation", "conditions": "P. falciparum luciferase growth in erythrocytes; series mostly up to 28.7 µM; activity change, negative = inhibition: at the top concentration", "in_short": "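Read-out is firefly luciferase luminescence from an integrated reporter in P. falciparum, so falling signal marks reduced parasite growth. Infected erythrocytes were at 2% hematocrit and 0.1% parasitemia (final) in Albumax-supplemented RPMI 1640.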"}
{"smiles": "CCOc1ccc(N2CC(C(=O)NCc3ccccn3)CC2=O)cc1", "note": "(configuration not stated)", "activity change, negative = inhibition": "-0.962% (inactive)"}
{"smiles": "CCCN1CCn2c3c(c4cc(Br)ccc42)CCCC31", "note": "(configuration not stated)", "Potency": "8.28 µM (active)"}
{"smiles": "N#CC1(NC(=O)COC(=O)CCN=C2NS(=O)(=O)c3ccccc32)CCCCC1", "activity change, negative = inhibition": "0.444% (inactive)"}
{"smiles": "Cc1ccc(S(=O)(=O)N2CCN(C(=O)COC(=O)c3c(C)noc3C)CC2)c(C)c1", "activity change, negative = inhibition": "52.3% (inactive)"}
{"smiles": "CCN1C(=O)c2cccc3c(S(=O)(=O)Nc4ccccc4O)ccc1c23", "activity change, negative = inhibition": "-15.4% (inactive)"}
{"smiles": "Cc1ccn(CCC(=O)N2c3ccccc3CC2C)n1", "note": "(configuration not stated)", "activity change, negative = inhibition": "-0.0677% (inactive)"}
{"smiles": "COc1ccc(N(C(=O)c2cccnc2)S(=O)(=O)c2ccc3c(c2)n(C)c(=O)n3C)cc1", "activity change, negative = inhibition": "2.95% (inactive)"}
{"smiles": "Cc1cc(=O)n2nc(N3CCCC(C(=O)NCc4ccc(Cl)cc4)C3)sc2n1", "note": "(configuration not stated)", "activity change, negative = inhibition": "-7.33% (inactive)"}
{"smiles": "COc1ccc(O)c(C(=O)c2cnc3c(c2)c(-c2ccc(F)cc2)c(C#N)c(=O)n3C)c1", "Potency": "1.65 µM (active)"}
{"smiles": "CC(C)C[C@H](NC(=O)C1CC(=O)N(c2ccc3c(c2)OCCO3)C1)C(=O)NC1CCCC1", "note": "(some centres not stated)", "activity change, negative = inhibition": "-6.29% (inactive)"}
{"smiles": "CCOC(=O)CSc1nnc(NC(=O)C2CC(=O)N(c3ccc(F)cc3)C2)s1", "note": "(configuration not stated)", "activity change, negative = inhibition": "-26.5% (inactive)"}
{"smiles": "COc1ccc(S(=O)(=O)N(C)CC(=O)NCCCN2CCOCC2)cc1Cl", "activity change, negative = inhibition": "21.6% (inactive)"}
{"smiles": "CSc1ccc(-c2c(C#N)c(N)nc3c2c(C)nn3-c2ccccc2)cc1", "Potency": "1.47 µM (active)"}
{"smiles": "COc1ccc(-c2n[nH]c(C)c2-c2ccccc2OC)c(O)c1", "Potency": "9.28 µM (active)"}
{"smiles": "COc1ccc2c(c1)c(C(=O)N/N=C/c1cccs1)c(C)n2C", "activity change, negative = inhibition": "-6.08% (inactive)"}
{"smiles": "CCC(C)(C)n1nnnc1C(c1ccccc1OC)N1CCSCC1", "note": "(configuration not stated)", "Potency": "11.7 µM (active)"}
{"smiles": "COc1ccc2c(c1)c1nc3n(c(=O)c1n2CC(=O)Nc1ccccc1)CCS3", "activity change, negative = inhibition": "29.3% (inactive)"}
{"smiles": "CCCCCN(C(=O)CCC(=O)OCC(=O)NCc1ccc(OC)cc1)c1c(N)n(CCCC)c(=O)[nH]c1=O", "activity change, negative = inhibition": "11.3% (inactive)"}
{"smiles": "Cc1ccc(N2C(=O)C(Cc3ccccc3)NC2=S)cc1", "note": "(configuration not stated)", "activity change, negative = inhibition": "-18.5% (inactive)"}
{"smiles": "CC1CC(C)CN(CCCNC(=O)Cn2ncc3c([nH]c4ccccc43)c2=O)C1", "note": "(configuration not stated)", "activity change, negative = inhibition": "6.15% (inactive)"}
{"smiles": "COc1c(O)ccc2c1CN1CCc3cc4c(cc3C1C2)OCO4", "note": "(configuration not stated)", "Potency": "1.85 µM (active)"}
{"smiles": "CCN1CCCC1Cn1cnc2c([nH]c3cc(OC)ccc32)c1=O", "note": "(configuration not stated)", "activity change, negative = inhibition": "9.43% (inactive)"}
{"smiles": "Cc1ccc(NC(=O)C(C)OC(=O)Cc2c[nH]c3ccccc23)cc1S(=O)(=O)N1CCOCC1", "note": "(configuration not stated)", "Potency": "5.22 µM (active)"}
{"smiles": "CCOc1ccc(S(=O)(=O)N2CCCC(C(=O)N3CCC(C(N)=O)CC3)C2)cc1Cl", "note": "(configuration not stated)", "activity change, negative = inhibition": "-29.6% (inactive)"}
{"smiles": "Cc1c(C(=O)Nc2ccccn2)oc2ccc(Br)cc12", "activity change, negative = inhibition": "132% (inactive)"}
{"smiles": "COc1ccccc1NC(=O)C1=C(C)Nc2nnnn2C1c1cccc(Br)c1", "note": "(configuration not stated)", "activity change, negative = inhibition": "2.75% (inactive)"}
{"smiles": "O=C(CNC(=O)c1cccs1)N/N=C/c1cccc(Br)c1", "activity change, negative = inhibition": "5.15% (inactive)"}
{"smiles": "CCN1CCN(c2c(Cl)cccc2NC(=O)c2ccc(Br)o2)CC1", "activity change, negative = inhibition": "0% (inactive)"}
{"smiles": "COc1ccc(Cl)cc1C(=O)NNC(=S)NC1CCCC1", "activity change, negative = inhibition": "-17.5% (inactive)"}
{"smiles": "COc1ccc(NC(=O)c2nc(-n3nc(C)cc3C)ccc2Cl)cc1Cl", "activity change, negative = inhibition": "-20.1% (inactive)"}
{"smiles": "C=CCN1CN(S(=O)(=O)c2ccc(OC)cc2)c2nc3ccccc3nc21", "activity change, negative = inhibition": "-20.2% (inactive)"}
{"smiles": "O=c1oc2c(CN3CCCCC3)c(O)ccc2c2c1CCCCC2", "Potency": "2.94 µM (active)"}
{"smiles": "Cc1cc(C(=O)CCC(=O)NNC(=O)c2ccccc2O)c(C)s1", "activity change, negative = inhibition": "0% (inactive)"}
{"smiles": "CC(=O)Nc1nc(C)c(-c2csc(Nc3ccc(S(N)(=O)=O)cc3)n2)s1", "activity change, negative = inhibition": "5.4% (inactive)"}
{"smiles": "NS(=O)(=O)c1ccc(CCNc2nc(C(F)(F)F)nc3ccccc23)cc1", "activity change, negative = inhibition": "-26.2% (inactive)"}
{"smiles": "CCN1CCN(CCNC(=O)c2ccc3c(c2)NC(=O)/C(=C\\c2ccc(OC)c(OC)c2)S3)CC1", "Potency": "9.28 µM (active)"}
{"smiles": "c1ccc(CCn2nnnc2CN2CCN(C3CCCC3)CC2)cc1", "activity change, negative = inhibition": "16.5% (inactive)"}
{"smiles": "COc1cc(NC(=O)c2ccc(-c3csc(C)n3)cc2)c(OC)cc1Cl", "activity change, negative = inhibition": "0% (inactive)"}
{"smiles": "COc1ccc(N2CCN(C(=O)CCNC(=O)c3ccc(Br)cc3)CC2)cc1", "activity change, negative = inhibition": "-16.9% (inactive)"}
{"smiles": "C=CCOc1ccc(/C=C/C(=O)OCC(=O)NC2CCCCCC2)cc1", "activity change, negative = inhibition": "26.8% (inactive)"}
{"smiles": "COc1ccc(/C=N/NC(=O)c2ccc(Cl)cc2)cc1COC(C)=O", "activity change, negative = inhibition": "3.27% (inactive)"}
{"smiles": "CN(C)S(=O)(=O)c1ccc(N2CCCC2)c(C(=O)NCc2ccccc2)c1", "activity change, negative = inhibition": "-7.21% (inactive)"}
{"smiles": "COC(=O)C1(O)CC(C(C)C)=NN1C(=O)c1ccc(Cl)cc1", "note": "(configuration not stated)", "activity change, negative = inhibition": "-1.24% (inactive)"}
{"smiles": "Cc1ccc(C)c(N2CCN(C(=O)CCc3nc4ccccc4[nH]3)CC2)c1", "activity change, negative = inhibition": "-14.4% (inactive)"}
{"smiles": "CN(C(=O)CSc1nnc(-c2ccc(C(C)(C)C)cc2)n1C)C1CCS(=O)(=O)C1", "note": "(configuration not stated)", "activity change, negative = inhibition": "-24.5% (inactive)"}
{"smiles": "CCNC(=O)CN(c1ccc(C)cc1)S(=O)(=O)c1ccc(SC)cc1", "activity change, negative = inhibition": "-15.6% (inactive)"}
{"smiles": "CCOC(=O)c1c(S(=O)(=O)Nc2cccc(Cl)c2)c(C)n(C)c1C", "activity change, negative = inhibition": "-8.53% (inactive)"}
{"smiles": "Cc1nn(Cc2ccccc2)c(C)c1C(=O)NCCN1C(=O)S/C(=C\\c2ccc(F)cc2)C1=O", "activity change, negative = inhibition": "12.8% (inactive)"}
{"smiles": "N/C(=N\\OC(=O)N1c2ccccc2Sc2ccccc21)c1ccc(Br)cc1", "Potency": "8.28 µM (active)"}
{"smiles": "O=C(c1cnc(Cl)c(Cl)c1)N1CCN(S(=O)(=O)c2ccc(F)cc2)CC1", "activity change, negative = inhibition": "-5.82% (inactive)"}
{"smiles": "CCc1cccc(C)c1NC(=O)COC(=O)CC1CCCC1", "activity change, negative = inhibition": "22.5% (inactive)"}
{"smiles": "COc1cc(C2NC(=O)NC(c3ccccc3)=C2C(C)=O)c(Br)cc1OCC(N)=O", "note": "(configuration not stated)", "activity change, negative = inhibition": "-7.95% (inactive)"}
{"smiles": "Cc1cccc(N(C)C(=O)c2cc(S(=O)(=O)N3CCCCC3)c[nH]2)c1", "activity change, negative = inhibition": "8.72% (inactive)"}
{"smiles": "OC(CNCc1ccc(Cl)c(Cl)c1)c1ccccc1", "note": "(configuration not stated)", "Potency": "5.86 µM (active)"}
{"smiles": "Cc1cccc(NC(=O)c2cccc(C(F)(F)F)c2)c1", "activity change, negative = inhibition": "18.1% (inactive)"}
{"smiles": "COc1ccc(-c2noc(C(C)NS(=O)(=O)c3ccc(NC(C)=O)cc3)n2)cc1", "note": "(configuration not stated)", "activity change, negative = inhibition": "-9.21% (inactive)"}
{"smiles": "COCCNC(=O)C(c1ccc(C)o1)N(Cc1cccs1)C(=O)c1snc(C(N)=O)c1N", "note": "(configuration not stated)", "activity change, negative = inhibition": "-9.83% (inactive)"}
{"smiles": "CN(CC(=O)NCc1ccncc1)S(=O)(=O)c1ccc(Br)cc1", "activity change, negative = inhibition": "5.28% (inactive)"}
{"smiles": "COc1ccc(NS(=O)(=O)c2ccc(F)cc2F)cn1", "activity change, negative = inhibition": "38.3% (inactive)"}
{"smiles": "CCOC(=O)c1c(C)[nH]c2c1-c1ccccc1C(=O)C2=O", "Potency": "1.47 µM (active)"}
{"smiles": "COc1ccc(-c2cn(-c3ccc(C)cc3)c(=O)n2CC(=O)Nc2ccc(OC)c(OC)c2)cc1", "Potency": "14.7 µM (active)"}
{"smiles": "C[n+]1cc(-c2ccccc2)oc1-c1ccccc1", "activity change, negative = inhibition": "79.7% (inactive)"}
{"smiles": "COC(=O)c1ccc(C)c(NC(=O)C2CC(=O)N(C3CCCC(C)C3C)C2)c1", "note": "(configuration not stated)", "activity change, negative = inhibition": "-11.9% (inactive)"}
{"smiles": "Cc1c(Cl)cccc1NC(=O)CCC(=O)N/N=C/c1ccco1", "activity change, negative = inhibition": "-5.06% (inactive)"}
{"smiles": "CC1CCCC(NC(=O)c2cc(-c3ccncc3)nc3ccccc23)C1C", "note": "(configuration not stated)", "activity change, negative = inhibition": "-9.17% (inactive)"}
{"smiles": "CN(CC(=O)NCc1ccc(Cl)cc1)S(=O)(=O)c1cccs1", "activity change, negative = inhibition": "23.9% (inactive)"}
{"smiles": "Cc1cccc(C(=O)N2CCCC(Nc3ccc(C(C)C)cc3)C2)n1", "note": "(configuration not stated)", "activity change, negative = inhibition": "18.1% (inactive)"}
